High-throughput results as filed in PubChem BioAssay.
RMI FANCM FP: RMI-FANCM interaction inhibition. Fluorescence polarization, RMI core complex with F-MM2 peptide; stronger effect = lower value. FP signal (polarization) at 33 µM. hit rate 0.58% among 70,000; in the data active means FP signal below about 40
* = called active by the depositor; ! = repeats disagree. The entries come from a sample that favours hits as a whole.

SMILES | RMI FANCM FP
COc1ccc(OC)c(S(=O)(=O)N2CCN(c3ccc(-c4cccs4)nn3)CC2)c1 | 74
C(=N/Nc1nc2ccccc2s1)/c1ccco1 | 61
O=c1/c(=C\c2ccc(Cl)cc2)sc2nc(-c3ccc(Cl)cc3)nn12 | 59
O=C(CSC1CN(C(c2ccccc2)c2ccccc2)C1)N/N=C/c1ccc(Cl)cc1Cl | 59
CCOc1ccc(C(=O)Nc2sc3c(c2C(=O)OC)CCN(C(C)C)C3)cc1 | 223
Cc1cc(F)ccc1S(=O)(=O)ON1C(=O)c2ccccc2C1=O | 27*
Cc1cccc(C(=O)O)c1O | 60
NC(CO)C(=O)NNCc1ccc(O)c(O)c1O (stereo not drawn) | -13*!
O=C1Sc2cccc3cccc1c23 | 58*
C(=N/Nc1nnc(-c2ccccc2)c(-c2ccccc2)n1)/c1ccncc1 | 56
O=C(c1ccccc1)c1ccc2c3c(cccc13)CC2 | 62
Oc1c(Cl)cc(Cl)cc1C=Nc1nc2c(s1)CCCC2 | 33
Cc1cc(-c2ccccc2)nc2oc(C(=O)c3ccc(Cl)cc3)c(N)c12 | 54
O=C(Nc1cccc2c1C(=O)c1ccccc1C2=O)c1ccc([N+](=O)[O-])cc1 | 53
Cc1cc(C)n(-c2nc3c(c(=O)n2CC(=O)NCc2ccccc2Cl)CCC3)n1 | 54
O=[N+]([O-])c1ccccc1O[C@@H]1O[C@H](CO)[C@H](O)[C@H](O)[C@H]1O | 60
CC(=O)c1c(C)nn(-c2ccccc2)c1-c1ccccc1[N+](=O)[O-] | 60
CCOC(=O)c1ccc(N2CCOCC2)c(NS(=O)(=O)c2ccccc2[N+](=O)[O-])c1 | 52
O=C(CC1CCCC1)N1CCN(c2ccc(-c3cccnc3)nn2)CC1 | 73
O=C(c1ccc(S(=O)(=O)c2ccccc2)nc1)N1CCN(c2cccc(Cl)c2)CC1 | 62
Cc1cccc(CN2CCN(C(c3ccccc3)c3ccc(Cl)cc3)CC2)c1 (stereo not drawn) | 66
CC1CCN(S(=O)(=O)c2ccc(-c3ccc(S(=O)(=O)N4CCC(C)CC4)cc3)cc2)CC1 | 60
CCOC(=O)CCC(=O)O[C@H]1[C@H](O[C@@H]2[C@@H](C)[C@H](O[C@H]3C[C@@](C)(OC)[C@@H](O)[C@H](C)O3)[C@@H](C)C(=O)O[C@H](CC)[C@@](C)(O)[C@H](O)[C@@H](C)C(=O)[C@H](C)C[C@@]2(C)O)O[C@H](C)C[C@@H]1N(C)C | -23*
Cc1ccc(C)c(S(=O)(=O)C(C#N)c2nc3ccccc3nc2N2CCCC2)c1 (stereo not drawn) | 5*
COc1ccc(-c2cc(-c3ccc(C)c(C)c3)nc(SCC(=O)NCc3ccc4c(c3)OCO4)c2C#N)cc1OC | 104
SMILES | RMI FANCM FP
Cc1cc(C)c(NC(=O)Cn2c3ccc([N+](=O)[O-])cc3c3cc([N+](=O)[O-])ccc32)c(C)c1 | 59
Cc1cc(N2CCOCC2)nc(Nc2ccc(NC(=O)c3ccc(F)cc3)cc2)n1 | 57
CCOc1ccc(CC(=O)Nc2ccc(-c3ccc4nncn4n3)cc2)cc1 | 143
CCN(CC)C(=O)Cn1ccc2ccccc21 | 71
CCCN1CCCc2cc(CCNC(=O)Cc3ccc(F)cc3)ccc21 | 28*
COCCN1CCCc2ccc(NS(=O)(=O)c3ccccc3Cl)cc21 | 62
Cc1csc2sc(C(=O)N=S(C)(=O)c3ccc(Cl)cc3)c(C)c12 (stereo not drawn) | 55
CC(C)N1CCc2c(sc(NC(=O)c3c(F)cccc3F)c2-c2nc3ccccc3s2)C1 | -10*
Cc1nc2ccc(NC(=O)Nc3ccc4c(c3)OCO4)cc2c(=O)n1-c1ccc(Cl)cc1 | 28*
Nc1ccc(Oc2cccnc2)nc1 | -6*
COc1ccc2nc(-c3ccc(Cl)c(NC(=O)c4cc(Cl)ccc4OC)c3)cn2n1 | 72
N#Cc1ccc2nc(C(O)C(O)c3nc4ccc(C#N)cc4[nH]3)[nH]c2c1 (stereo not drawn) | 29*
CC(=C\c1ccccc1)/C=C1/SC(=Nc2ccc(F)cc2)NC1=O | 58
NC[C@H]1O[C@H](OC2[C@@H](N)C[C@@H](N)[C@H](O)[C@H]2O[C@@H]2O[C@H](CO)[C@@H](O)[C@H]2O)[C@H](N)[C@@H](O)[C@@H]1O (stereo partly drawn) | 49
NC(=O)NC(=O)Cc1nc2ccccc2s1 | 53
O=c1c(-c2ccccc2)coc2cc(O)cc(O)c12 | 33*
CC(=O)N(Cc1ccccn1)c1nc2ccccc2s1 | 55
COc1ccccc1N1CCN(CCNC(=O)C(=O)Nc2ccc(F)cc2)CC1 | 66
CCOc1ccc(OCCNC(=O)c2ccc3ccccc3c2)cc1 | 70
C=Cc1ccc(COC(=O)c2nnn(-c3ccc(CC)cc3)c2C)cc1 | 67
COc1ccc(-c2cc3ccc4c(c3oc2=O)CN(CC2CCCO2)CO4)cc1OC (stereo not drawn) | -5
O=C(CSc1nc2c([nH]c3ccccc32)c(=O)n1-c1ccc([N+](=O)[O-])cc1)N1CCc2ccccc21 | 65
O=C(CCl)Nc1ccc(S(=O)(=O)Nc2ncccn2)cc1 | 59
CCCc1noc(C)c1C(=O)O | -5*
CCOc1ccc(Nc2nc(NC3CCCCC3)nc(N3CCOCC3)n2)cc1 | 124
SMILES | RMI FANCM FP
Cc1ccc(OCC(=O)NCCN2CCN(c3ccccc3)CC2)cc1 | 64
COc1cc2cc(CNc3ccc(C)cc3)c(=O)n(CC(=O)Nc3ccc(F)cc3F)c2cc1OC | 9*
COc1ccc(OC)c(S(=O)(=O)Nc2cc(Sc3ccccc3)c(O)c3ccccc23)c1 | 61
N#CC(O)c1ccccc1[N+](=O)[O-] (stereo not drawn) | 53
O=C(O)c1ncccc1Br | 57
Cc1cc(NC(=O)c2ccc(S(=O)(=O)N(C)C)cc2)on1 | 68
C=CCc1cccc(/C=N\Nc2nc(-c3ccc4ccccc4c3)cs2)c1O | 14*
Cc1ccc(N=C2C=C(Cl)C(=O)C(Cl)=C2)cc1 | 54
CCOC(=O)C(=Cc1ccc(-c2ccccc2[N+](=O)[O-])o1)C(=O)OCC | 58
Cc1cc(=O)[nH]c(-n2nc(C)c(CCC(=O)O)c2C)n1 | 72
O=C(c1ccc(S(=O)(=O)N2CCOCC2)cc1)N1CCN(CCN2C(=O)c3cccc4cccc(c34)C2=O)CC1 | 55
O=c1c2scc(-c3ccccc3)c2ncn1Cc1cc(=O)n2ccccc2n1 | -6*
Cc1cc(C(=O)N(CCCN2CCOCC2)c2nc3c(Cl)cccc3s2)on1 | 66
Fc1ccc2nc(Nc3nnc(-c4cccs4)o3)sc2c1 | 84
CCc1ccnc(NC(=O)c2cccs2)c1 | 55
C(=NCc1ccccc1)c1ccc2c(c1)OCO2 | 53
O=C(O)c1cc(O)c2c(c1)[C@@H]([C@H]1c3cc(C(=O)O)cc(O)c3C(=O)c3c(O[C@H]4O[C@H](CO)[C@@H](O)[C@H](O)[C@H]4O)cccc31)c1cccc(O[C@H]3O[C@H](CO)[C@@H](O)[C@H](O)[C@H]3O)c1C2=O | 22*
Cc1ccc(C)c(S(=O)(=O)Nc2ccccc2F)c1 | 73
O=C(O)C=Cc1ccc(O)c(O)c1 | 60
N#Cc1c(N)c(C#N)c2c(c1-c1ccco1)Cc1ccccc1-2 | 12*
CC(=O)N1CCc2ccc(NC(=O)c3ccc4c(c3)OCO4)cc2C1 | 65
CCOC(=O)CNC(=O)c1cc([N+](=O)[O-])ccc1Oc1ccc(OC)cc1 | 59
COc1ccc(CCNc2cc(C)c(C#N)c3nc4ccccc4n23)cc1OC | 52
CN(C)S(=O)(=O)c1ccc(C(=O)NCCCS(=O)(=O)N2CCN(c3ccccn3)CC2)cc1 | 59
Cc1cc(NC(=O)C(C)(C)Oc2ccc(Cl)cc2)nc2c1c(=O)oc1ccccc12 | 75
SMILES | RMI FANCM FP
Cc1ccc(N=C2C=C(SC#N)C(=O)C(SC#N)=C2)cc1 | -16*
CN1CCN2c3ncccc3Cc3ccccc3C2C1 (stereo not drawn) | 57
O=C(CSc1nc2c(oc3ccccc32)c(=O)n1CC1CCCO1)Nc1cccc(Cl)c1 (stereo not drawn) | 67
Nc1nc(-c2ccc(I)cc2)cs1 | 70
CC(=O)OCC(=O)[C@@]1(O)CCC2C3CCC4=CC(=O)CC[C@]4(C)C3C(=O)C[C@@]21C (stereo partly drawn) | 64
O=C(CCN1C(=O)/C(=C\c2ccccc2F)SC1=S)N1CCN(c2ccccc2)CC1 | 59
Brc1ccc2nc(NCc3cccnc3)sc2c1 | 66
O=C(NCCn1nc(-c2cccnc2)ccc1=O)c1ccc(F)cc1F | 64
COc1ccccc1CNC(=O)Nc1c[nH]c2ccccc12 | 62
CCCC(=O)NCCc1ccc2c(c1)CCCN2CCC | 62
O=C(NCCOc1cccc(C(F)(F)F)c1)c1ccccc1Cl | 61
NC1CC(=O)N(Cc2ccccc2)C1 (stereo not drawn) | 65
